This is an account of results in PubChem BioAssay AID1466 (National Center for Advancing Translational Sciences (NCATS), 2008).

Among all 200,000 compounds or so, about 10 (0.005%) were called active. About 8% were inconclusive and are not listed. The sample as a whole holds a higher share of actives than the screen did. Unmarked numbers belong to inactive results. Calls come from the whole dose curve; as a rule, active = well fitted inhibition curve with a large enough effect; inconclusive = small, poorly fitted or top-dose-only effect, or effect the other way, or another doubt; inactive = no such curve, though single readings can be large or run the other way.
Potency is the fitted concentration of half-maximal effect.

For the assay, the target named is Lysosomal alpha-glucosidase (Homo sapiens) (UniProt P10253). Put plainly: qHTS Assay for Inhibitors of Human alpha-Glucosidase as a Potential Chaperone Treatment of Pompe Disease.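 For activity change, negative = inhibition: plate controls were uninhibited enzyme wells for no effect and no-enzyme background for full effect.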 The conditions noted are these: purified human GAA, 4-MU-alpha-glucoside fluorescence; series mostly up to 76.9 µM; activity change, negative = inhibition: at the top concentration. An excerpt:
NIH Chemical Genomics Center [NCGC] NIH Molecular Libraries Probe Production centers Network [MLPCN] MLPCN Grant: 1R03MH084841-01 Assay Submitter (PI): Wei Zheng NCGC Assay Overview: Alpha-glucosidase is responsible for hydrolysis of terminal, non-reducing 1,4-linked alpha-D-glucose residues with release of alpha-D-glucose. It is a lysosomal hydrolase that is required for the degradation of a small percentage (1-3%) of cellular glycogen in human. Deficiency of this enzyme results in glycogen-storage disease type II (GSDII), also referred to as Pompe disease, an autosomal recessive disorder. Structurally normal glycogen is accumulated in lysosomes and cytoplasm in affected patients, primarily in muscle tissues. Excessive glycogen storage within lysosomes may interrupt normal functioning of other organelles and leads to cellular injury. In turn, this leads to enlargement and dysfunction of the entire organ involved (eg, cardiomyopathy and muscle weakness). It has reported that the improper folding and trafficking of alpha-glucosidase resulting from the genetic mutations may account for a significant number of Pompe patients. […] We optimized this alpha-glucosidase assay in 1536-well plate format for identifying the novel small molecule inhibitors with the structures other than the sugar analogs in order to develop the new pharmacological chaperones.
NCGC Assay Protocol Summary: This is a fluorogenic enzyme assay with 4-methylumbelliferyl-alpha-D-[…] as the substrate and human alpha-glucosidase as the enzyme preparation. Upon the hydrolysis of this fluorogenic substrate, the resulting product, 1. 4-methyllumbelliferone, can be excited at 365 nm and emits at 440 nm which can be detected by a standard fluorescence plate reader. Data were normalized to the controls for basal activity (without enzyme) and 100% activity (with enzyme). In the AC50 values were determined from concentration-response data modeled with the standard Hill equation. Assay buffer: 50 mM citric acid (titrated with potassium phosphate to pH 5.0), 0.005% Tween-20, pH 5.0. (pH 5.0 is an optimal condition for this enzyme assay) 1536-well assay protocol for the human alpha-glucosidase: (1) Add 2 ul/well of enzyme (4 nM final) (2) Add 23 nL compounds in DMSO solution. The final titration was 0.7 nM to 77 uM. (3) Add 1 ul of substrate (400 uM final) (4) Incubate at room temperature for 20 min. (5) Add 2 ul stop solution (1M NaOH and 1M Glycine mixture, pH 10) (6) Detect the assay plate in a ViewLux plate reader (PerkinElmer) with Ex=365 nm and Em=440nm. Keywords: Alpha-glucosidase, Pompe Disease, pharmacological chaperone, chaperone therapy, high throughput screening, alpha-glucosidase inhibitor, MLSMR, MLSCN, NIH Roadmap, qHTS and NCGC
`Cc1cc(/C=C2/C(=O)NC(=O)N(Cc3ccco3)C2=O)c(C)n1-c1ccc(C(=O)O)cc1`: the Potency was 31.6 µM (active).

For the molecule `Cc1c(C(=O)O)cccc1-n1c(C)cc(/C=C2\C(=O)NC(=O)N(c3ccc4c(c3)OCO4)C2=O)c1C`, the “activity change, negative = inhibition” value was 2.1%.

In the case of `Cc1ccc(-n2c(C)cc(/C=C3\C(=O)NC(=O)N(C)C3=O)c2C)cc1C`, the “activity change, negative = inhibition” value is 2.84%.

Take `CCN1CC2C3CCC(C)(O3)C2C1` (stereo not given): the “activity change, negative = inhibition” value is -14.9%.

For `CCOP(=O)(OCC)C(NC(=O)c1ccc(OC)cc1)C(Cl)(Cl)Cl` (stereo not given), the “activity change, negative = inhibition” value is -14.7%.
